In PubChem BioAssay (Tox21):
Unmarked numbers belong to inactive results. Records with an inconclusive call do not appear. A call without a number means that no potency is given here. Activity calls are given as the source filed them. Unless noted, calls follow the shape of the full dose curve.

Tests used:
[1] = Nuclear factor erythroid 2-related factor 2/antioxidant responsive element (Nrf2/ARE) small molecule agonists: qHTS cell viability counter screen in human keratinocytes (AID 1919968; active = well fitted curve in the direction sought with a large enough effect in the repeat runs; an effect the other way counts as inactive or inconclusive; also: nearly all actives have a fitted effect of over 55% in size)
How it was run: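 Measured as CellTiter-Fluor fluorescence, this readout tracks cytotoxicity in the same wells as the ARE-luciferase screen. HaCaT reporter cells (1,500/well) received compounds after a 5 h pre-incubation and were exposed for 23 h.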

[2] = Nuclear factor erythroid 2-related factor 2/antioxidant responsive element (Nrf2/ARE) small molecule agonists: luciferase reporter gene qHTS assay in human keratinocytes (AID 1919969); also: nearly all actives have a fitted effect of over 35% in size
[3] = target: Gonadotropin-releasing hormone receptor (Homo sapiens) (UniProt P30968); assay: Human gonadotropin-releasing hormone receptor (GnRHR) small molecule agonists, calcium flux assay in GnRHR-HEK293 cells (AID 1920063); also: nearly all actives have a fitted effect of over 35% in size
Gonadotropin-releasing hormone receptor (Homo sapiens), sequence (P30968 whole entry, looked up): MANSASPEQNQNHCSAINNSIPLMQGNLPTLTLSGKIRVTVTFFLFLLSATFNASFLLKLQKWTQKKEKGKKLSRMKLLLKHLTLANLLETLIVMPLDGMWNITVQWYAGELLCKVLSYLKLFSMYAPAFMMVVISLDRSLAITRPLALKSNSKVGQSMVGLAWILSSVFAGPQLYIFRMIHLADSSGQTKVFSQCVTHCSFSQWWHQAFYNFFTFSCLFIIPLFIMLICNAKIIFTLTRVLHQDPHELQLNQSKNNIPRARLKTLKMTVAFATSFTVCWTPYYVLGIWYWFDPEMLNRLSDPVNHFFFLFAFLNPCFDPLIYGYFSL
How it was run: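 Fluorescence kinetics (480 nm excitation, 540 nm emission; 3 min, 1 s steps) report calcium mobilisation in human GnRHR-HEK293 cells in agonist mode. Dye incubation: 1 h, 37 C.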

[4] = target: KiSS-1 receptor (Homo sapiens) (UniProt Q969F8); assay: Human kisspeptin (KISS1R) small molecule agonists, calcium flux assay in KISS1R-HEK293 cells (AID 1920064; active = well fitted curve in the direction sought with a large enough effect in the repeat runs; an effect the other way counts as inactive or inconclusive)
KiSS-1 receptor (Homo sapiens), sequence (Q969F8 whole entry, looked up): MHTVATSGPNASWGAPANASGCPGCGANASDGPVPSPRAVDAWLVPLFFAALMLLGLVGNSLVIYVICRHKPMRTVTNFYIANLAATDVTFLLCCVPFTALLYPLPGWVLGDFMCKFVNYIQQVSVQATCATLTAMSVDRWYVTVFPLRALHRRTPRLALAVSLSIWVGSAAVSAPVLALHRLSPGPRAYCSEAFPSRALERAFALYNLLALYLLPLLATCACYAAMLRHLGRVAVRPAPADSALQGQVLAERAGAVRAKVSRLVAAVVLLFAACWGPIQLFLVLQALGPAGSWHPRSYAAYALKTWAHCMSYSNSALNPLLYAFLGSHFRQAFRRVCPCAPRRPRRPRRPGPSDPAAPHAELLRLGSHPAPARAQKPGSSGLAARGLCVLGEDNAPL
How it was run: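 Measures KISS1R agonism through calcium-sensitive dye fluorescence in stably transfected HEK293 cells, read for 3 min after pin-tool compound delivery; 15-point titrations in triplicate.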

[5] = G protein-coupled receptor (GPCR) small molecule agonists, calcium flux assay: HEK293 wild type cell line counter screen (AID 1920065)
How it was run: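 Readout: fluorescence at 480 nm excitation/540 nm emission, sampled at 1 s intervals for 3 min. Cells had been cultured 18 h, then dye-loaded 1 h at 37 C before compound or ATP addition.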

[6] = p53 small molecule agonists, cell-based qHTS assay with human liver microsomes (AID 1963577);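 also: p53 response element beta-lactamase reporter cells with liver microsomes plus NADPH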
How it was run: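 With metabolic activation: human liver microsomes (0.5 mg/mL final) plus NADPH (0.5 mg/mL final) added alongside compounds to p53RE-bla cells; 16 h 37 C exposure; beta-lactamase read by LiveBLAzer fluorescence.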

[7] = p53 small molecule agonists, cell-based qHTS assay with rat liver microsomes (AID 1963578)
How it was run: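 Metabolic activation by rat liver microsomes and NADPH, each 0.5 mg/mL final, added right after compounds to p53RE-bla reporter cells (4,000/well, plated 5 h earlier). 16 h at 37 C, then LiveBLAzer substrate for 2 h at room temperature in the dark; fluorescence read-out.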

[8] = p53 small molecule agonists, cell-based qHTS assay with human liver microsomes: qHTS cell viability counter screen (AID 1963579); also: nearly all actives have a fitted effect of over 45% in size
How it was run: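 Metabolic activation used human liver microsomes and NADPH, both 0.5 mg/mL final, over 16 hours at 37 C on p53RE-bla cells (4,000/well). Cytotoxicity measured by CellTiter-Glo luminescence, 30 min at room temperature.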

[9] = p53 small molecule agonists, cell-based qHTS assay with rat liver microsomes: qHTS cell viability counter screen (AID 1963580); also: nearly all actives have a fitted effect of over 45% in size
How it was run: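 In HCT-116 cells carrying a p53 response element-bla reporter, compounds were metabolically activated in situ by rat liver microsomes with NADPH over 16 h. Cell ATP content then served as the cytotoxicity measure.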

[10] = p53 small molecule agonists, cell-based qHTS assay: qHTS cell viability counter screen (AID 1963581); also: nearly all actives have a fitted effect of over 45% in size
How it was run: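 In the same plates used for the p53 bla reporter, HCT-116 cells given compounds for 16 h at 37 C received CellTiter-Glo; luminescence was recorded 30 min later at room temperature.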

[11] = p53 small molecule agonists, cell-based qHTS assay (AID 1963582; active = well fitted activation curve with a large enough effect in the signal ratio in the repeat runs, not every such curve was filed as active; the % refers to the signal ratio)
How it was run: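 Compounds are pin-transferred in DMSO onto p53RE-bla cells and incubated 16 h at 37 C. The B/G FRET beta-lactamase substrate is then applied for 2 h at RT and fluorescence recorded.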

[12] = target: 5-hydroxytryptamine receptor 2A (Homo sapiens) (UniProt P28223); assay: 5-hydroxytryptamine receptor 2A (HTR2A) small molecule antagonists, cell-based qHTS assay (AID 1963586); also: nearly all actives have a fitted effect of over 45% in size
5-hydroxytryptamine receptor 2A (Homo sapiens), sequence (P28223 whole entry, looked up): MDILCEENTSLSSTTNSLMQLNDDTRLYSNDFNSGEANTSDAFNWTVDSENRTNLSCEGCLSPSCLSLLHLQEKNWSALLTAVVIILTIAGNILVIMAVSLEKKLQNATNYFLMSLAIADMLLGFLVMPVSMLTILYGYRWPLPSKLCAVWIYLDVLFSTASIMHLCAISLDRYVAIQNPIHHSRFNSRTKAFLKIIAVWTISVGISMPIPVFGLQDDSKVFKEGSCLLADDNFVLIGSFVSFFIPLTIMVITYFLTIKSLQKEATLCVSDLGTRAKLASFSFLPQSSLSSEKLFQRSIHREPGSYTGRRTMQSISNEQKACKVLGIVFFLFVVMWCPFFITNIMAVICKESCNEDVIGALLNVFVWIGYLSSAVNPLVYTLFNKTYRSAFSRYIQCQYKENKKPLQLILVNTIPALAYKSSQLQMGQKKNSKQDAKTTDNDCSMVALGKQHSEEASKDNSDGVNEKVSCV
How it was run: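 Antagonist-mode intracellular calcium assay: DOI (4 nM) added after 5 min compound pre-incubation at room temperature to dye-loaded HTR2A-CHO cells. Fluorescence followed for 3 min, sampled every second.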

[13] = target: 5-hydroxytryptamine receptor 2A (Homo sapiens) (UniProt P28223); assay: 5-hydroxytryptamine receptor 2A (HTR2A) small molecule agonists, cell-based qHTS assay (AID 1963587); also: nearly all actives have a fitted effect of over 30% in size
How it was run: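 HTR2A-CHO cells, plated 18 h at 37 C/5% CO2, dye-loaded 1 h at 37 C; compounds in DMSO added by pin tool (agonist mode). Intracellular calcium flux read as kinetic fluorescence on FDSS over 2 min at 1 s intervals.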

[14] = target: Muscarinic acetylcholine receptor M1 (Homo sapiens) (UniProt P11229); assay: Cholinergic receptor muscarinic 1 (CHRM1) small molecule antagonists, cell-based qHTS assay (AID 1963588); also: nearly all actives have a fitted effect of over 40% in size; also: potency is read from the fitted curve at half-maximal effect
Muscarinic acetylcholine receptor M1 (Homo sapiens), sequence (P11229 whole entry, looked up): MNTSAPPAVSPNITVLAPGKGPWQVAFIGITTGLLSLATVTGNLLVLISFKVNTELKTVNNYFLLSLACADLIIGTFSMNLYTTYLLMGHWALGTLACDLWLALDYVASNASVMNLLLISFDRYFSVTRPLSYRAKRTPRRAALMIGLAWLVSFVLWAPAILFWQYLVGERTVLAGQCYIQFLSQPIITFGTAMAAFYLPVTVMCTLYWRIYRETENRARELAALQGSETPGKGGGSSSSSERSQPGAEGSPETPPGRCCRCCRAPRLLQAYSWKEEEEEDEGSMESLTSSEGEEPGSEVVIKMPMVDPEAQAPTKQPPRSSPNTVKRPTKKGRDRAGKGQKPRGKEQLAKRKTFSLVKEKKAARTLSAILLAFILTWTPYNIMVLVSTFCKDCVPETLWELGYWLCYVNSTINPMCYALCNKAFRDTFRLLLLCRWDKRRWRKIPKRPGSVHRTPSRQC
How it was run: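 CHRM1-CHO calcium-flux assay, antagonist mode. Cells were seeded 18 h, dye-loaded 1 h at 37 C and given compound for 5 min at RT, then acetylcholine was added at 50nM. FDSS fluorescence was read 3 min; 15 concentrations, three runs.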

[15] = target: Muscarinic acetylcholine receptor M1 (Homo sapiens) (UniProt P11229); assay: Cholinergic receptor muscarinic 1 (CHRM1) small molecule agonists, cell-based qHTS assay (AID 1963589); also: nearly all actives have a fitted effect of over 35% in size
How it was run: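 Each compound was tested at 15 concentrations across three independent runs on dye-loaded CHO cells stably expressing human CHRM1, reading intracellular calcium fluorescence kinetically at 1 sec intervals.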

[16] = cAMP Responsive Elements (CRE) small molecule agonists, cell-based qHTS assay (AID 1963590)
How it was run: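 Cell line: CRE-bla HEK 293T; medium DMEM/10% dialyzed FBS/0.1 mM NEAA/1 mM pyruvate/25 mM HEPES; 3 h compound exposure; beta-lactamase FRET readout after 2 h substrate loading at RT.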

[17] = cAMP Responsive Elements (CRE) small molecule antagonists, cell-based qHTS assay (AID 1963591; active = well fitted inhibition curve with a large enough effect in the signal ratio in the repeat runs, not every such curve was filed as active; the % refers to the signal ratio)
How it was run: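 Inhibition of NKH477-driven (0.25 uM final) CRE-beta-lactamase signal in HEK293T cells, 3 h compound exposure at 37 °C, detected by FRET substrate fluorescence.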

[18] = target: Beta-2 adrenergic receptor (Homo sapiens) (UniProt P07550); assay: Adrenergic beta2 receptor (ADRB2) small molecule antagonists, cell-based qHTS assay (AID 1963592); also: series mostly up to about 92 µM; nearly all actives have a fitted effect of over 50% in size
Beta-2 adrenergic receptor (Homo sapiens), sequence (P07550 whole entry, looked up): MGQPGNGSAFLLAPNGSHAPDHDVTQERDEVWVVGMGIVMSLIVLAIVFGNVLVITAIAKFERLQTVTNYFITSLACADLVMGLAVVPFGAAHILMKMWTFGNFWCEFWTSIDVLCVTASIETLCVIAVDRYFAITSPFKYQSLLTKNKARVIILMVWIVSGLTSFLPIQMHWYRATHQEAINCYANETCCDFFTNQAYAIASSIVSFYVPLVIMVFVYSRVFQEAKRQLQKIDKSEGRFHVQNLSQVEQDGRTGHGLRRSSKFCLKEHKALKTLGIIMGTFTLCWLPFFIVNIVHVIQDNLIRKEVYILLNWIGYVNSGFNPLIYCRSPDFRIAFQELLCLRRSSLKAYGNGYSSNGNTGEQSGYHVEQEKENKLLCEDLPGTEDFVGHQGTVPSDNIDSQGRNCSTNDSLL
How it was run: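 Cells (CHO, stable ADRB2 overexpression) incubated 18-20hr at 37C; compounds added from DMSO; agonist mix (1nM isoproterenol, 100uM IBMX, 25uM Ro-20-1724) added; 0.5hr RT; d2-cAMP and anti-cAMP-cryptate added; 1hr RT; 665/615 nm read.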

[19] = target: D(2) dopamine receptor (Homo sapiens) (UniProt P14416); assay: Dopamine D2 receptor (DRD2) small molecule agonists, cell-based qHTS assay (AID 1963594); also: nearly all actives have a fitted effect of over 35% in size
D(2) dopamine receptor (Homo sapiens), sequence (P14416 whole entry, looked up): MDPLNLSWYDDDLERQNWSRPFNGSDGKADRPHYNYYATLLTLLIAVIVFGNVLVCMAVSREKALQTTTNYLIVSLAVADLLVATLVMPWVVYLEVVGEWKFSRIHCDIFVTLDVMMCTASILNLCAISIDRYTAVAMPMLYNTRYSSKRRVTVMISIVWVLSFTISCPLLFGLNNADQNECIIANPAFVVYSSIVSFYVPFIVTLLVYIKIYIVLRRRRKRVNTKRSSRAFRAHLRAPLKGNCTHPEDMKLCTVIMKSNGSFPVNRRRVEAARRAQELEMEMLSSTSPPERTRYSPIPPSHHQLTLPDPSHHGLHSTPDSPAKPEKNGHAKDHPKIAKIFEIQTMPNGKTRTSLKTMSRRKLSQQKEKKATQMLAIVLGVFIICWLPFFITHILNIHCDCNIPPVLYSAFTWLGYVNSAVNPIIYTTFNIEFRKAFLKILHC
How it was run: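 HEK293 cells stably expressing DRD2 were cultured 24 h at 37 C, then given Ro20-1724 (0.1 mM final) and compounds for 10 min at room temperature. NKH477 (200nM) was then added for 30 min. cAMP was read by HTRF.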

[20] = target: D(2) dopamine receptor (Homo sapiens) (UniProt P14416); assay: Dopamine D2 receptor (DRD2) small molecule antagonists, cell-based qHTS assay (AID 1963595; active = well fitted inhibition curve with a large enough effect in the signal ratio in the repeat runs, with a control signal flat; the % refers to the signal ratio)
How it was run: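 Human DRD2 antagonist qHTS measuring cAMP by HTRF. The cells are exposed to compound for 10 min, then to NKH477 (200 nM) and quinpirole (12 nM) for 30 min at RT, with Ro20-1724 (0.1 mM) present throughout.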

## CCCCC(=O)N(C)C
[1]
  Potency: inactive
[2]
  Potency: inactive
[3]
  Potency: inactive
[4]
  Potency: inactive
[5]
  Potency: inactive
[6]
  Potency: inactive
[7]
  Potency: inactive
[8]
  Potency: inactive
[9]
  Potency: inactive
[10]
  Potency: inactive
[11]
  Potency: inactive
[12]
  Potency: inactive
[13]
  Potency: inactive
[14]
  Potency: inactive
[15]
  Potency: inactive
[16]
  Potency: inactive
[17]
  Potency: inactive
[18]
  Potency: inactive
[19]
  Potency: inactive
[20]
  Potency: inactive

## CCCCCCCCCCCCCCCCI
[1]
  activity change, negative = cytotoxicity: 1.33% [at 19 µM]
[2]
  activity, positive = activation: -9.58% [at 19 µM]
[3]
  activity change: 0.684% [at 11.8 µM, active compounds read high]
[4]
  activation: 7.41% [at 15.8 µM]
[5]
  activation: 2.83% [at 11.8 µM]
[6]
  activation: -0.459% [at 13.5 µM]
[7]
  activation: -1.95% [at 13.6 µM]
[8]
  activity change, negative = cytotoxicity: 1.61% [at 13.5 µM]
[9]
  activity change, negative = cytotoxicity: -2.18% [at 13.5 µM]
[10]
  activity change, negative = cytotoxicity: -8.29% [at 13.5 µM]
[11]
  activation: -4.93% [at 13.5 µM]
[12]
  activity, negative = inhibition: -0.251% [at 12.7 µM]
[13]
  activation: -2.69% [at 15.9 µM]
[14]
  activity, negative = inhibition: -11% [at 12.6 µM]
[15]
  activation: 1.29% [at 15.8 µM]
[16]
  activation: -1.28% [at 19 µM]
[17]
  activity change, negative = inhibition: -14.2% [at 18.9 µM]
[18]
  activity change, negative = inhibition: 0.138% [at 19 µM]
[19]
  activation: 2.88% [at 19 µM]
[20]
  activity change, negative = inhibition: -1.21% [at 18.9 µM]

## C=C(C)C(=O)OCCCCCCCCCCCCC
[1]
  Potency: inactive
[2]
  Potency: inactive
[3]
  Potency: inactive
[4]
  Potency: inactive
[5]
  Potency: inactive
[6]
  Potency: inactive
[7]
  Potency: inactive
[8]
  Potency: inactive
[9]
  Potency: inactive
[10]
  Potency: inactive
[11]
  Potency: inactive
[12]
  Potency: inactive
[13]
  Potency: inactive
[14]
  Potency: inactive
[15]
  Potency: inactive
[16]
  Potency: inactive
[17]
  Potency: inactive
[18]
  Potency: inactive
[19]
  Potency: inactive
[20]
  Potency: inactive

## CC1=CCC(O)(C(C)C)CC1 (stereo not given)
[1]
  Potency: inactive
[2]
  Potency: inactive
[3]
  Potency: inactive
[4]
  Potency: inactive
[5]
  Potency: inactive
[6]
  Potency: inactive
[7]
  Potency: inactive
[8]
  Potency: inactive
[9]
  Potency: inactive
[10]
  Potency: inactive
[11]
  Potency: inactive
[12]
  Potency: inactive
[13]
  Potency: inactive
[14]
  Potency: inactive
[15]
  Potency: inactive
[16]
  Potency: inactive
[17]
  Potency: inactive
[18]
  Potency: inactive
[19]
  Potency: inactive
[20]
  Potency: inactive

## COC(=O)c1sccc1S(N)(=O)=O
[1]
  Potency: inactive
[2]
  Potency: inactive
[3]
  Potency: inactive
[4]
  Potency: inactive
[5]
  Potency: inactive
[6]
  Potency: inactive
[7]
  Potency: inactive
[8]
  Potency: inactive
[9]
  Potency: inactive
[10]
  Potency: inactive
[11]
  Potency: inactive
[12]
  Potency: inactive
[13]
  Potency: inactive
[14]
  Potency: inactive
[15]
  Potency: inactive
[16]
  Potency: inactive
[17]
  Potency: inactive
[18]
  Potency: inactive
[19]
  Potency: inactive
[20]
  Potency: inactive

## O=[N+]([O-])c1ccccc1CCO
[1]
  Potency: inactive
[2]
  Potency: inactive
[3]
  Potency: inactive
[4]
  Potency: inactive
[5]
  Potency: inactive
[6]
  Potency: inactive
[7]
  Potency: inactive
[8]
  Potency: inactive
[9]
  Potency: inactive
[10]
  Potency: inactive
[11]
  Potency: inactive
[12]
  Potency: inactive
[13]
  Potency: inactive
[14]
  Potency: 1.1 nM (active)
[15]
  Potency: inactive
[16]
  Potency: inactive
[17]
  Potency: inactive
[18]
  Potency: inactive
[19]
  Potency: inactive
[20]
  Potency: inactive

## FC(F)(F)/C(=N\OCC1OCCO1)c1ccc(Cl)cc1
[1]
  Potency: inactive
[2]
  Potency: inactive
[3]
  Potency: inactive
[4]
  Potency: inactive
[5]
  Potency: inactive
[6]
  Potency: inactive
[7]
  Potency: inactive
[8]
  Potency: inactive
[9]
  Potency: inactive
[10]
  Potency: inactive
[11]
  Potency: inactive
[12]
  Potency: inactive
[13]
  Potency: inactive
[14]
  Potency: inactive
[15]
  Potency: inactive
[16]
  Potency: inactive
[17]
  Potency: inactive
[18]
  Potency: inactive
[19]
  Potency: inactive
[20]
  Potency: inactive
